SMILES strings stand for the structures. “And” between values parts separate entries of the source, which are not always exact repeats. Equal entries are not always repeated. Records with an inconclusive call do not appear. Values without a mark were called inactive. The source made the active and inactive calls. Calls come from the whole dose curve; as a rule, active = well fitted inhibition curve with a large enough effect; inconclusive = small, poorly fitted or top-dose-only effect; inactive = flat fitted curve, though single readings scatter. *1 amine or outer side, *2 acyl side, *3 side chain or, on linkers, in order; H or OH if unused. Where a SMILES comes first, the peptide text is derived from it. Bridges are numbered along the chain shown (N, C = ends). [ ]: non-standard residue; d: D form. The star is where a group is joined. X5 = NC1=N[C@@H]([C@H](N[*:1])C(=O)[*:2])C[C@H](O)N1; ΔAla(Z-3-ureido) = NC(=O)N/C=C(\N)C(=O)O; β3hOrn = NCCC[C@H](N)CC(=O)*; Dap = NC[C@H](N)C(=O)O

Assay [1] is described as follows: Drug repurposing screens with cells derived from glioblastoma tumor samples (AID 1345199). Note: nearly all actives have a fitted effect of over 40% in size. Particulars: GBM patient neurospheres viability, ATP luminescence, 48 h. In outline:
(§1)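 Primary testing used CD133+ neurospheres from four GBM patients, seven concentrations, 48 h exposure and ATP-based viability; confirmation added three slower-growing patient lines.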

In a further assay the test system is astro (control astrocytes). Described as above. Conditions: viability, ATP luminescence, 48 h; series mostly up to 45.9 µM. In outline: as §1
Where [2] appears, read: at 45.9 µM (top of the series), tumour line B.
[3] abbreviates: at 45.9 µM (top of the series), tumour line D.
Setting [4] is: at 46 µM (top of the series), tumour line A.
[5] abbreviates: at 46.1 µM (top of the series), tumour line C.
Setting [6] is: at 20 µM (top of the series), tumour line C.
[7] abbreviates: at 21.2 µM (top of the series), tumour line B.
[8] abbreviates: at 21.2 µM (top of the series), tumour line D.
Where [9] appears, read: at 21.3 µM (top of the series), tumour line A.
% is set by controls: 0 for no effect and ±100 for the full control effect; potency is the fitted concentration of half-maximal effect.

`CC(C)=CCC/C(C)=C/CC/C(C)=C/CC/C=C(\C)CC/C=C(\C)CCC=C(C)C`: the activity, negative = cell killing in assay [1] (setting [2]) is 2.98%; in assay [1] (setting [3]), -28.8%; in assay [1] (setting [4]) it was -32.1%; in assay [1] (setting [5]), -15.4%. The Potency result with astro is “inactive”.

As to `NCCC[C@H](N)CC(=O)N[C@H]1CNC(=O)[C@H]([C@H]2C[C@H](O)NC(N)=N2)NC(=O)/C(=C/NC(N)=O)NC(=O)[C@H](CO)NC(=O)[C@H](CO)NC1=O` (β3hOrn-[Dap]SS[ΔAla(Z-3-ureido)][X5]; lactam 1-C), the activity, negative = cell killing is -0.927% in assay [1] (setting [2]), -12.2% in assay [1] (setting [3]), -14.8% in assay [1] (setting [4]) and -14% in assay [1] (setting [5]). Also, in the assay with astro, the Potency entry was “inactive”.

Regarding `O=C1c2c(O)cccc2[C@H]([C@@H]2O[C@H](CO)[C@@H](O)[C@H](O)[C@H]2O)c2cc(CO)cc(O)c21`, the activity, negative = cell killing in assay [1] (setting [2]) was -6.89%; in assay [1] (setting [3]), -4.21%; in assay [1] (setting [4]), -19.8%; in assay [1] (setting [5]), -2.48%. Besides, the Potency entry in the assay on astro is “inactive”.

For `CC(C)C[C@H](NC(=O)[C@@H](COC(C)(C)C)NC(=O)[C@H](Cc1ccc(O)cc1)NC(=O)[C@H](CO)NC(=O)[C@H](Cc1c[nH]c2ccccc12)NC(=O)[C@H](Cc1cnc[nH]1)NC(=O)[C@@H]1CCC(=O)N1)C(=O)N[C@@H](CCCN=C(N)N)C(=O)N1CCC[C@H]1C(=O)NNC(N)=O`, the activity, negative = cell killing in assay [1] (setting [2]) was -16.4% and -7.35%; in assay [1] (setting [3]) it was -27.1% and -14%; in assay [1] (setting [4]) it was -28.3% and -17.4%; in assay [1] (setting [5]), -8.14% and 8.02%. For the same compound, in the assay on astro, the Potency result is “inactive”.

Take `CC(CNC(=O)c1cccnc1)NC(=O)c1cccnc1` (stereo not given): the activity, negative = cell killing in assay [1] (setting [2]) was -10.6%; in assay [1] (setting [3]), -9.97%; in assay [1] (setting [4]), -56.9%; in assay [1] (setting [5]), -14.1%. Further, in the assay on astro, the Potency entry is “inactive”.

For `CC(C)[C@@H]1CC[C@@H](C)C[C@H]1OC(=O)c1ccccc1O`, the activity, negative = cell killing was -16.3% in assay [1] (setting [2]), -12.7% in assay [1] (setting [3]), -21.2% in assay [1] (setting [4]) and -34.9% in assay [1] (setting [5]). For the same compound, the Potency result in the assay with astro is “inactive”.

On to `OC1OC[C@@H](O)[C@H](O)[C@@H]1O` (stereo not given in full), for which the activity, negative = cell killing was -0.633% in assay [1] (setting [2]), 10.5% in assay [1] (setting [3]), -6.9% in assay [1] (setting [4]) and 14.5% in assay [1] (setting [5]). Besides, the Potency result with astro is “inactive”.

`CC(=O)Nc1ccc(OC(=O)c2ccccc2O)cc1`: the activity, negative = cell killing in assay [1] (setting [2]) is -6.12%; in assay [1] (setting [3]), -8.68%; in assay [1] (setting [4]) it was -14.5%; in assay [1] (setting [5]), -22.3%. The Potency entry in the assay on astro was “inactive”.

As to `NS(=O)(=O)c1cc2c(cc1Cl)NC(Cc1ccccc1)NS2(=O)=O` (stereo not given), the activity, negative = cell killing is 4.57% in assay [1] (setting [2]), 9.26% in assay [1] (setting [3]), -28.7% in assay [1] (setting [4]) and 0.872% in assay [1] (setting [5]). For the same compound, the Potency result in the assay on astro was “inactive”.

In the case of `[O]=[Bi][O][Bi]=[O]`, the activity, negative = cell killing in assay [1] (setting [2]) is -6.82%; in assay [1] (setting [3]), -2.13%; in assay [1] (setting [4]) it was 1.51%; in assay [1] (setting [5]), 0.751%. Further, in the assay on astro, the Potency result is “inactive”.

For `CN[C@@H]1[C@H](O[C@H]2[C@H](O[C@H]3[C@H](O)[C@@H](O)[C@H](N=C(N)N)[C@@H](O)[C@@H]3N=C(N)N)O[C@@H](C)[C@]2(O)C=O)O[C@@H](CO)[C@H](O)[C@H]1O`, the activity, negative = cell killing was 1.28% in assay [1] (setting [2]), -18.9% in assay [1] (setting [3]), -12% in assay [1] (setting [4]) and -1.08% in assay [1] (setting [5]). In addition, the Potency result with astro was “inactive”.

In the case of `CC/C(=C(/CC)c1ccc(OP(=O)(O)O)cc1)c1ccc(OP(=O)(O)O)cc1`, the activity, negative = cell killing is -16% in assay [1] (setting [2]), -11.4% in assay [1] (setting [3]), -22.6% in assay [1] (setting [4]) and -17.3% in assay [1] (setting [5]). Further, the Potency entry in the assay on astro was “inactive”.

For the compound `CCCC(=O)Nc1c(I)cc(I)c(CC(CC)C(=O)O)c1I` (stereo not given), the activity, negative = cell killing was -12.8% in assay [1] (setting [2]), 14.7% in assay [1] (setting [3]), -17.5% in assay [1] (setting [4]) and -13.2% in assay [1] (setting [5]). Further, the Potency entry in the assay on astro is “inactive”.

As for `CO[C@H]1C=CO[C@@]2(C)Oc3c(C)c(O)c4c(O)c(cc(O)c4c3C2=O)NC(=O)/C(C)=C\C=C/[C@H](C)[C@H](O)[C@@H](C)[C@@H](O)[C@@H](C)[C@H](OC(C)=O)[C@@H]1C`, the activity, negative = cell killing in assay [1] (setting [2]) was -13.5%; in assay [1] (setting [3]), -5.36%; in assay [1] (setting [4]) it was -17.1%; in assay [1] (setting [5]), -2.25%. Also, in the assay with astro, the Potency entry was “inactive”.

Take `O=C1C2CC3CC1CC(O)(C3)C2`: the activity, negative = cell killing in assay [1] (setting [2]) was 0.0639%; in assay [1] (setting [3]), -11.1%; in assay [1] (setting [4]) it was -19.7%; in assay [1] (setting [5]) it was -14.8%. Moreover, the Potency result with astro is “inactive”.

For `OC[C@@H](O)C(O)[C@H](O)CO`, the activity, negative = cell killing was -10.5% in assay [1] (setting [2]), -11.3% in assay [1] (setting [3]), -25% in assay [1] (setting [4]) and 11.8% in assay [1] (setting [5]). Besides, the Potency result with astro was “inactive”.

As to `CCCCCc1ccc(C)cc1O`, the activity, negative = cell killing in assay [1] (setting [2]) is -7.13%; in assay [1] (setting [3]), 3.04%; in assay [1] (setting [4]), -24.1%; in assay [1] (setting [5]), -11.1%. In the assay on astro, the Potency result was “inactive”.

Regarding `O.O.O.O.O.O.O.O=S(=O)([O-])[O-].[Co+2]`, the activity, negative = cell killing in assay [1] (setting [2]) is -22.6%; in assay [1] (setting [3]), 15.1%; in assay [1] (setting [4]) it was -23.8%; in assay [1] (setting [5]) it was 10.4%. Further, the Potency entry in the assay with astro was “inactive”.

With `CC(=O)Oc1cc(C(F)(F)F)ccc1C(=O)O`, the activity, negative = cell killing was -16.9% in assay [1] (setting [6]), -19.3% in assay [1] (setting [7]), -15.7% in assay [1] (setting [8]) and -29% in assay [1] (setting [9]). Also, the Potency result in the assay on astro is “inactive”.

In the case of `NC[C@H]1O[C@H](O[C@H]2[C@H](O)[C@@H](O[C@H]3O[C@H](CO)[C@@H](O)[C@H](N)[C@H]3O)[C@H](N)C[C@@H]2N)[C@H](N)C[C@@H]1O`, the activity, negative = cell killing was 1.26% in assay [1] (setting [6]), -9.72% in assay [1] (setting [7]), -3.61% in assay [1] (setting [8]) and -18.4% in assay [1] (setting [9]). For the same compound, the Potency entry in the assay on astro is “inactive”.

For `CC1(C)[C@@H]2CC[C@@]1(C)[C@H](OC(=O)CSC#N)C2`, the activity, negative = cell killing is -7.75% in assay [1] (setting [2]), -12% in assay [1] (setting [3]) and 23.1% in assay [1] (setting [5]). Also, the Potency in assay [1] (tumour line A) is 35.5 µM (active). In addition, in the assay with astro, the Potency entry was “inactive”.

These data come from PubChem BioAssay (NCATS).
